Results filed as inconclusive are left out. Active and inactive are the calls of the source. Calls come from the whole dose curve; as a rule, active = well fitted inhibition curve with a large enough effect; inconclusive = small, poorly fitted or top-dose-only effect; inactive = flat fitted curve, though single readings scatter.
These compounds were tested on Zika virus NS2B-NS3 protease (assay: Primary screen GU AMC qHTS for Zika virus inhibitors (AID 1347154;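 note: 0% = no-inhibitor control and -100% = no-enzyme control; nearly all actives have a fitted effect of over 70% in size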)). Settings: Zika NS2B-NS3 unlinked protease, AMC fluorogenic substrate; series mostly up to 54.1 µM; activity change, negative = inhibition: at the top concentration.
How it was run: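 Fluorogenic AMC-substrate cleavage by noncovalent NS2B-NS3 protease complex (25 nM, pH 8.0 Tris buffer with Tween 20) followed for 15 minutes at room temperature (~20% conversion). Percent inhibition from ex340/em450 signal change, fitted by 4-parameter Hill equation.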

SMILES	activity change, negative = inhibition	Potency
COc1ccc(C(C)=O)c(O)c1	13.5% (inactive)	–
CC(C)[C@H](CO)Nc1nc(Nc2cccc(Cl)c2)c2ncn(C(C)C)c2n1	–	inactive
Nc1nc2c(c(=O)[nH]1)N(C=O)[C@H](CNc1ccc(C(=O)N[C@@H](CCC(=O)O)C(=O)O)cc1)CN2	24.8% (inactive)	–
CC[C@H]1OC(=O)[C@H](C)[C@@H](O[C@H]2C[C@@](C)(OC)[C@@H](O)[C@H](C)O2)[C@H](C)[C@@H](O[C@@H]2O[C@H](C)C[C@H](N(C)C)[C@@H]2O)[C@](C)(OC)C[C@@H](C)C(=O)[C@H](C)[C@@H](O)[C@]1(C)O	3.75% (inactive)	–
Nc1ccn(C[C@@H](CO)OCP(=O)(O)O)c(=O)n1	8.48% [at 25.8 µM] (inactive)	–
CC(=O)O[C@]1(C(C)=O)CC[C@H]2[C@@H]3C=C(C)C4=CC(=O)CC[C@]4(C)[C@@H]3CC[C@@]21C	0.685% (inactive)	–
O=C(CN1C(=O)C2(CCCC2)NC[C@H]1c1cc(F)cc(F)c1)Nc1ccc2c(c1)C[C@@]1(C2)C(=O)Nc2ncccc21	2.16% (inactive)	–
O=C(O)[C@H](CC(=O)N1C[C@@H]2CCCC[C@H]2C1)Cc1ccccc1	20.5% (inactive)	–
Nc1ncn([C@@H]2O[C@H](CO)[C@@H](O)[C@@H]2O)c(=O)n1	-4.98% (inactive)	–
C#C[C@]1(O)CC[C@@H]2[C@@H]3CCC4=CC(=O)CC[C@@H]4[C@H]3CC[C@@]21CC	-6.9% (inactive)	–
CC(C)C[C@H](NC(=O)CNC(=O)c1cc(Cl)ccc1Cl)B1OC(=O)CC(CC(=O)O)(C(=O)O)O1 (some centres not stated)	2.52% (inactive)	–
CC(C)NC[C@@H](C(=O)N1CCN(c2ncnc3c2[C@H](C)C[C@H]3O)CC1)c1ccc(Cl)cc1	13.9% (inactive)	–
O=C(Nc1cccc(Nc2ncc(Br)c(NCCc3cnc[nH]3)n2)c1)N1CCCC1	3.32% (inactive)	–
CCCCCN=C(N)NN=Cc1c[nH]c2ccc(OC)cc12	-1.37% (inactive)	–
CN(C)c1ccc(C(=O)NCCCCCCC(=O)NO)cc1	1.91% (inactive)	–
C=CC[C@@H]1C=C(C)C[C@H](C)C[C@H](OC)[C@H]2O[C@@](O)(C(=O)C(=O)N3CCCC[C@H]3C(=O)O[C@H](C(C)=C[C@@H]3CC[C@H](O)[C@H](OC)C3)[C@@H](C)[C@@H](O)CC1=O)[C@@H](C)C[C@@H]2OC	29.2% (inactive)	–

SMILES	activity change, negative = inhibition	Potency
C#Cc1cccc(Nc2ncnc3cc(OCCOC)c(OCCO)cc23)c1	1.33% (inactive)	–
CC(=O)OCC(=O)[C@@]12N=C(C)O[C@H]1C[C@H]1[C@@H]3CCC4=CC(=O)C=C[C@]4(C)[C@@H]3[C@@H](O)C[C@@]12C	-0.407% (inactive)	–
COc1cc([C@@H]2c3cc4c(cc3[C@H](O)[C@H]3COC(=O)[C@@H]23)OCO4)cc(OC)c1OC	9.52% (inactive)	–
CC(=O)C1=C(O)C=C2Oc3c(C(C)=O)c(O)c(C)c(O)c3C2(C)C1=O (configuration not stated)	-10.7% (inactive)	–
C[N+](C)([O-])CCNc1ccc(NCC[N+](C)(C)[O-])c2c1C(=O)c1c(O)ccc(O)c1C2=O	11.9% (inactive)	–
COc1ccc([C@@H]2CNC(=O)C2)cc1OC1CCCC1	–	inactive
CCCCCCCCCCCC(CC1OC(=O)C1CCCCCC)OC(=O)C(CC(C)C)NC=O (configuration not stated)	-10.3% (inactive)	–
CC(C)(O)[C@H]1CC[C@@](C)([C@H]2[C@@H](O)C[C@@]3(C)[C@@H]4C[C@H](O[C@@H]5O[C@H](CO)[C@@H](O)[C@H](O)[C@@H]5O)[C@H]5C(C)(C)[C@@H](O[C@@H]6OC[C@@H](O)[C@H](O)[C@@H]6O)CC[C@@]56C[C@@]46CC[C@]23C)O1	-13.9% (inactive)	–
COc1cc(C(C)C)c(Oc2cnc(NC(CO)CO)nc2N)cc1I	1.4% (inactive)	–
C[C@](Cc1c[nH]c2ccccc12)(NC(=O)OC1C2CC3CC(C2)CC1C3)C(=O)NC[C@H](NC(=O)CCC(=O)O)c1ccccc1 (some centres not stated)	-14.7% (inactive)	–
COc1ccc(CCC(=O)c2c(O)cc(O[C@@H]3O[C@H](CO)[C@@H](O)[C@H](O)[C@@H]3O[C@@H]3O[C@@H](C)[C@H](O)[C@@H](O)[C@@H]3O)cc2O)cc1O	-1.15% (inactive)	–
COC(=O)[C@@H]1CC2=CC(=O)CC[C@]2(C)[C@@]23O[C@@H]2C[C@@]2(C)[C@H](CC[C@@]24CCC(=O)O4)[C@@H]13	12.9% (inactive)	–
C[C@@H]1CC[C@@]2(OC1)OC1CC3C4CC=C5CC(O)CCC5(C)C4CCC3(C)C1[C@@H]2C (some centres not stated)	9.39% (inactive)	–
CCN(CC)CCNC(=O)c1c(C)[nH]c(C=C2C(=O)Nc3ccc(F)cc32)c1C	12.9% [at 104 µM] (inactive)	–
COc1cc(C[C@@H](CO)[C@H](CO)Cc2ccc(O)c(OC)c2)ccc1O	7.64% (inactive)	–
CN[C@H]1[C@@H](O)[C@@H]2O[C@@H]3O[C@H](C)CC(=O)[C@]3(O)O[C@@H]2[C@@H](NC)[C@H]1O	-7.51% (inactive)	–

Source: PubChem BioAssay (NCATS)
